Only some compounds are listed: those with a hit (about 3.4% of all), similar ones and a draw of the others.
GPR151 ag = activators of human GPR151; 650,000 compounds, 1% hits; PathHunter beta-arrestin GPR151 cells, luminescence; activation, % at 11.2 µM; in the data active = activation above about 4.9%;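 note: 0% = median of compound wells and 100% = cells with positive control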
Target sequence (Q8TDV0 whole entry, looked up): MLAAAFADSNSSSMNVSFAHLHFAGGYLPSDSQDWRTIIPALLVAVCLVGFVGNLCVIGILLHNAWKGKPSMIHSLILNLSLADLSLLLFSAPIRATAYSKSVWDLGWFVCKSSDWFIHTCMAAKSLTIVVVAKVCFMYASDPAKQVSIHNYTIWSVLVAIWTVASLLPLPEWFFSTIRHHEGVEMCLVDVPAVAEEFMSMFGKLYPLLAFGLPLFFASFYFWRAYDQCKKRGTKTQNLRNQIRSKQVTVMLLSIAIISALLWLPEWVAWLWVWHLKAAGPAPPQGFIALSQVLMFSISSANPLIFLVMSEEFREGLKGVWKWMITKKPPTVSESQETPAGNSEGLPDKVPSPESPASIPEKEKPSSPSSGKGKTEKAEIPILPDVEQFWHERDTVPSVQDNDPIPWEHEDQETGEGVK
TEAD-YAP block = TEAD-YAP interaction inhibition | HEK-TIYL cells, TEAD-Gal4/YAP UAS-luciferase luminescence | inhibition, % at 9.12 µM | 640,000 compounds, 1.4% hits | AID 1259422; in the data active = inhibition above about 32%;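 note: 0% = median of test compound wells and 100% = reference inhibitor wells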
FBW7 activator = human FBW7 E3 ligase activation, primary screen; 650,000 compounds, 0.13% hits; Q969H0; normalized activity (activation), % at 26.1 µM; AlphaScreen FBW7–phospho-cyclin E peptide binding, activator screen; AID 1259310; in the data active = normalized activity above about 1.9%;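 note: purified mutant Fbw7 with reduced substrate affinity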
MITF primary = inhibitors of human MITF | O75030 | AlphaScreen MITF homodimerization, bead proximity signal | inhibition, % at 2.6 µM | 650,000 compounds, 0.91% hits; in the data active = inhibition above about 50%;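 note: 0% = vehicle wells with protein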
The depositor's hits bear a star.

SMILES | GPR151 ag | TEAD-YAP block | FBW7 activator | MITF primary
CSc1nc2ccc(NC(=O)CN3C(=O)NC4(CC(C)CC(C)(C)C4)C3=O)cc2s1 (stereo not drawn) | 0 | -8 | 0 | 7
COc1ccc(-n2nc3ccc(O)cc3n2)cc1 | -6 | 65* | 0 | 4
CCCCC(=O)NC(c1ccc(OC)cc1)c1ccc2cccnc2c1O (stereo not drawn) | 0 | 80* | -2 | 41
Cn1ncc(Cl)c1C(=O)Nc1ccc2nc(NC(=O)C3CCCCC3)sc2c1 | 0 | 57* | 0 | 11
Clc1ccc(Nc2nc3nonc3nc2N2CCCCC2)cc1 | 1 | 33* | 0 | 16
S=C(NC1CCCCC1)N1CCN(Cc2ccco2)CC1 | 3 | -16 | 0 | -21
CC1Oc2nc3ccccc3cc2CN(Cc2ccc3c(c2)OCO3)C1=O (stereo not drawn) | 1 | -4 | 0 | 2
COc1cccc(C2=N/C(=C/c3cccc([N+](=O)[O-])c3)C(=O)O2)c1 | 1 | -2 | 0 | 13
Cc1ccnc(NC(c2ccc(F)cc2)c2ccc3cccnc3c2O)c1 (stereo not drawn) | -1 | 73* | -2 | 17
COC(=O)c1ccc(NC(=O)CC2C(=O)N(c3cccc(C(F)(F)F)c3)C(=S)N2CCN2CCOCC2)cc1 (stereo not drawn) | -1 | 1 | 0 | -2
COC(=O)c1c(N2C(N)=C(C#N)C(c3ccccc3)C3=C2CCCC3=O)sc2c1CCCC2 (stereo not drawn) | 0 | 54* | 0 | -4
Nc1ccc(-c2cnc3c(N4CCN(C(=O)c5ccco5)CC4)nccn23)cc1 | -1 | -60 | 0 | -8
COc1ccccc1/C=C1\SC(=Nc2ccc(F)cc2)NC1=O | -1 | 11 | 0 | 5
NC(=O)c1oc2ccccc2c1NC(=O)c1cc(-c2cccs2)nc2ccccc12 | 0 | 8 | 0 | -6
COc1cccc(C2(O)CSC3=C(C#N)C(c4cccc(Cl)c4)CC(=O)N32)c1 (stereo not drawn) | 0 | 67* | 0 | 24
CC(=O)c1ccc(C(=O)Nc2nccs2)cc1 | -2 | 19 | 0 | 23
C[C@@H]1CC[C@H]2[C@@H](C)C(O)O[C@@H]3OC4(C)CC[C@@H]1[C@]32OO4 (stereo partly drawn) | 0 | 88* | 0 | 25
Cc1cccc(-c2noc(-c3ccc(C(C)(C)C)cc3)n2)c1 | 0 | 49* | 0 | -1
COc1ccc(-c2nc(NCCc3ccc(O)cc3)c3[nH]cnc3n2)cn1 | 2 | 33* | 0 | 8
CC1CCCCN1CC(=O)Nc1ccccc1C(N)=O (stereo not drawn) | 2 | -1 | 0 | -12
CCOC(=O)c1cnc2c(OC)cccc2c1Nc1ccccc1OC | -1 | 7 | 0 | -3
NNC(=O)Nc1cccc2nsnc12 | -2 | 66* | 2 | 11
Nc1ccn([C@@H]2O[C@H](CO)[C@@H](O)C2O)c(=O)n1 (stereo partly drawn) | -2 | -30 | 0 | -15
CCOc1ccc(N(CC)S(=O)(=O)c2ccc3c(c2)oc(=O)n3C)cc1 | 2 | 48* | 0 | 15
CC(C)(C)c1ccccc1OCC(=O)NN | 0 | 36* | 0 | -5
SMILES | GPR151 ag | TEAD-YAP block | FBW7 activator | MITF primary
O=C(Nc1ccc(O)cc1)c1ccc(N2C(=O)c3cccc([N+](=O)[O-])c3C2=O)cc1 | -1 | 35* | 0 | 2
Cc1ccc2cc3c(nc2c1C)OC(C)C(=O)N(Cc1cccnc1)C3 (stereo not drawn) | -1 | 34* | 0 | 10
COc1cc(Cl)cc(CN2CCN(Cc3cccs3)C(CCO)C2)c1OC (stereo not drawn) | 0 | -10 | 0 | 10
O=C(CN1C(=O)c2ccccc2C1=O)N1CCN(c2ccc(F)cc2)CC1 | -2 | -3 | 2.0* | 26
CCC1CCCCN1Cc1ccc(C(N)=O)c(=O)[nH]1 (stereo not drawn) | 1 | 10 | 0 | 3
Fc1ccc(OCCCN2CCNCC2)cc1 | -1 | 1 | 0 | 37
O=C1COc2ccc(C(=O)COC(=O)c3cc(O)c(O)c(O)c3)cc2N1 | 2 | 2 | 0 | 82*
CCOC(=O)C1=C(C)N=c2s/c(=C\c3cc(Br)c(OCc4cccc5ccccc45)c(OC)c3)c(=O)n2C1c1ccccc1 (stereo not drawn) | 0 | 2 | 0 | -1
COc1ccc(C2(O)CN(c3cc(OC)ccc3OC)C3=[N+]2CCCS3)cc1 (stereo not drawn) | -1 | -1 | 0 | 15
Cc1nc(SCc2ccc(OC(C)C)cc2)n[nH]1 | -5 | 95* | 0 | 15
COCC(=O)N(C)C(Cc1ccc(F)cc1)C1CCN(C(=O)Cn2ccc(C)n2)CC1 (stereo not drawn) | -1 | 5 | 0 | 7
COc1ccc(CC(=O)n2nc(N)c3cc4ccc(OC)cc4nc32)cc1 | 1 | 41* | 0 | 7
COc1cc(NC(=O)c2cccc(-n3ncc4cc(Nc5ccccc5F)ccc43)c2)cc(OC)c1OC | 0 | 33* | 0 | -6
O=C(NN1C(=O)C2C(C1=O)C1C=CC2C12CC2)c1ccc(Br)cc1 (stereo not drawn) | 0 | 10 | 0 | 4
CCCNc1nc(Nc2ccncc2)nc2c1ncn2-c1ccsc1 | 0 | 56* | 0 | -4
CCn1c(C2COc3ccc(OC)cc3C2)nc2cc(F)c(-c3ccnc4[nH]ccc34)cc21 (stereo not drawn) | 1 | -1 | 0 | 58*
Cc1cc2nc(C3CCCN3C(=O)C3CCCO3)[nH]c2cc1C (stereo not drawn) | 0 | 0 | 0 | 5
COc1ccc(CCNC(=O)c2cccc(Nc3ccc(-n4ccnc4)cc3)n2)cc1 | 0 | 49* | 0 | 4
COc1cc(SC)ccc1C(=O)Nc1nccs1 | -1 | 46* | 0 | 15
Nc1cc(N2CCN(Cc3ccc4c(c3)OCO4)CC2)ncn1 | -2 | -7 | 0 | -10
O=C(c1ccco1)N1CCN(c2ncc(-c3ccc(CO)cc3)n3ccnc23)CC1 | 1 | 39* | 4.8* | 5
CCC(Sc1nc(NCc2ccc(Cl)cc2)c2ccccc2n1)C(=O)NCc1cccnc1 (stereo not drawn) | -2 | -4 | 0 | -14
O=C(Nc1cccnc1)c1ccc2c(c1)C(=O)N(C1CCCCC1)C2=O | -1 | -6 | 0 | -4
O=C(Nc1c2c(nn1-c1ccc(F)cc1)CSC2)c1cc([N+](=O)[O-])ccc1Cl | 0 | 86* | 0 | 4
Cc1ccc(S(=O)(=O)N2CCCC2CNC(=O)C(=O)Nc2cc(C)cc(C)c2)cc1 (stereo not drawn) | 4 | 11 | 0 | -6
SMILES | GPR151 ag | TEAD-YAP block | FBW7 activator | MITF primary
Cc1c(C(=O)N2CCC(C)CC2)sc2nc(-c3ccccc3)cn12 | 3 | -39 | 0 | 11
c1cc(-n2cnc(N3CCOCC3)n2)ccc1Nc1ncc2ccc(-c3cn[nH]c3)cc2n1 | 0 | 96* | 1 | 18
CC(C)N1CCN(c2ccc(Oc3cc(Nc4ccccc4C(N)=O)c(C(F)(F)F)cn3)cc2)CC1 | -1 | 14 | 1 | 12
CN1CCC(Oc2ccnc(C(=O)Nc3ccc4[nH]ncc4c3)c2)CC1 | -1 | 10 | 1 | 10
N#CCC(=O)Nc1ccccc1C(=O)OCC(=O)Nc1ccc(F)cc1Cl | -1 | -3 | 0 | 7
Cc1cc2c(c(=O)n1CC1CCCO1)C(c1c(F)cccc1Cl)C(C#N)=C(N)O2 (stereo not drawn) | 1 | 24 | 0 | 16
CCC[C@@H]1NC(=O)[C@@H]2C[C@H](NC(=O)c3cccc(F)c3F)CN2C1=O | -1 | 3 | 0 | 13

High-throughput results as filed in PubChem.
